For 3 molecules, outcome and AC50 results are on record in PubChem BioAssay (EPA / NIEHS).

SMILES strings stand for the structures. Activity calls are given as the source filed them. Rule for the calls: active = hit-call score of the fitted dose curve at least 0.9, where 1 is the maximum; inactive = score below 0.9.

Holding throughout (settings): mRNA level, 48 h; actives raise or lower the signal
Read-out in assay [1]: Peroxisomal acyl-coenzyme A oxidase 1 (ACOX1) gene, ACOX1 (gene 51)
In words: LTEA_HepaRG_ACOX1: Life Technologies and Expression Analysis (LTEA) Assay for Peroxisomal acyl-coenzyme A oxidase 1 (ACOX1) gene using HepaRG (AID 2283467). In short, it runs like this: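 Measured by qRT-PCR against three housekeeping genes: ACOX1 transcript change in human HepaRG cells after 48 h dosing. Concentrations ran up to 100 uM in half-log steps. Curves were fitted bidirectionally relative to 0.5% DMSO.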

Read-out in assay [2]: Alkaline Phosphatase, Placental (ALPP) gene, ALPP (gene 250)
In words: LTEA_HepaRG_ALPP: Life Technologies and Expression Analysis (LTEA) Assay for Alkaline Phosphatase, Placental (ALPP) gene using HepaRG (AID 2283468).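 For AC50: differentiated human HepaRG liver cells in serum-free induction medium.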 In short, it runs like this:
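qRT-PCR readout of ALPP mRNA (Fluidigm TaqMan), normalized to ACTB/GAPDH/POLR2A, after 48 h chemical exposure of HepaRG cells; 8-point half-log series, top 100 uM, 0.5% DMSO vehicle. Bidirectional curve fit versus DMSO baseline.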

Read-out in assay [3]: Bcl-2 (BAD) gene, BAD (gene 572)
Nature of the assay: LTEA_HepaRG_BAD: Life Technologies and Expression Analysis (LTEA) Assay for Bcl-2 (BAD) gene using HepaRG (AID 2283469). The method, boiled down:
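BAD transcript change, measured by qRT-PCR against three housekeeping genes and fitted in both directions relative to 0.5% DMSO, after 48 h chemical treatment of human HepaRG liver cells at concentrations up to 100 uM.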

Read-out in assay [4]: Bcl-2 (BAX) gene, BAX (gene 581)
In words: LTEA_HepaRG_BAX: Life Technologies and Expression Analysis (LTEA) Assay for Bcl-2 (BAX) gene using HepaRG (AID 2283470). The method, boiled down: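 HepaRG (human liver), 48 h exposure, duplicate wells. 8-pt curve, half-log from 100 uM, 0.5% DMSO. BAX transcript by TaqMan qRT-PCR; ACTB/GAPDH/POLR2A normalization; gain or loss vs DMSO baseline.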

Read-out in assay [5]: adenosine kinase (ADK) gene, ADK (gene 132)
In words: LTEA_HepaRG_ADK: Life Technologies and Expression Analysis (LTEA) Assay for adenosine kinase (ADK) gene using HepaRG (AID 2283471). The method, boiled down:
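Read-out is ADK transcript level measured by qRT-PCR and normalised to three housekeeping genes. Cells are human HepaRG, dosed for 48 h at up to 100 uM in 0.5% DMSO. Gain or loss of signal is fitted against DMSO controls.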

Read-out in assay [6]: Alpha-fetoprotein (AFP) gene, AFP (gene 174)
In words: LTEA_HepaRG_AFP: Life Technologies and Expression Analysis (LTEA) Assay for Alpha-fetoprotein (AFP) gene using HepaRG (AID 2283472). The method, boiled down: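 HepaRG, single lot; 48 h post-plating -> serum-free induction medium; cpd 8-pt, 100 uM top, half-log, 0.5% DMSO, duplicate, 48 h. RNA -> qRT-PCR AFP, norm ACTB/GAPDH/POLR2A. Bidirectional fit vs DMSO.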

Read-out in a further assay: BCL2L11 (gene 10018)
Nature of the assay: LTEA_HepaRG_BCL2L11: Life Technologies and Expression Analysis (LTEA) Assay for Bcl-2 (BCL2L11) gene using HepaRG (AID 2283473). In short, it runs like this: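 HepaRG, 48 h exposure, 8-pt half-log series from 100 uM in 0.5% DMSO, duplicates; qRT-PCR (Fluidigm TaqMan) for BCL2L11, housekeeping-normalized; bidirectional curve fit relative to DMSO baseline.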

Read-out in assay [7]: Apolipoprotein A-V (APOA5) gene, APOA5 (gene 116519)
Nature of the assay: LTEA_HepaRG_APOA5: Life Technologies and Expression Analysis (LTEA) Assay for Apolipoprotein A-V (APOA5) gene using HepaRG (AID 2283474). The method, boiled down: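 HepaRG, 48 h chemical exposure in serum-free induction medium, 8-pt half-log series (top 100 uM), 0.5% DMSO vehicle, duplicates. Readout: APOA5 mRNA by qRT-PCR, housekeeping-normalized; bidirectional fit vs DMSO baseline.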

Read-out in assay [8]: Apoptosis regulator Bcl-2 (Homo sapiens) (UniProt P10415)
Nature of the assay: LTEA_HepaRG_BCL2: Life Technologies and Expression Analysis (LTEA) Assay for Bcl-2 gene using HepaRG (AID 2283475). The method, boiled down: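 HepaRG, plated 48 h then switched to serum-free induction medium; dosed 48 h, 8 conc. (max 100 uM, half-log steps), duplicate, 0.5% DMSO. Lysis in RLT, RNA isolated, TaqMan qRT-PCR for BCL2; ACTB/GAPDH/POLR2A normalisation; bidirectional fit vs DMSO.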

Read-out in assay [9]: Bcl-2 (BID) gene, BID (gene 637)
In words: LTEA_HepaRG_BID: Life Technologies and Expression Analysis (LTEA) Assay for Bcl-2 (BID) gene using HepaRG (AID 2283476). The method, boiled down: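 Transcript levels of BID, measured by qRT-PCR and normalized to three housekeeping genes, were fitted bidirectionally against DMSO controls. Cells were HepaRG, dosed 48 h at up to 100 uM.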

Read-out in a further assay: Caspase-3 (Homo sapiens) (UniProt P42574)
Nature of the assay: LTEA_HepaRG_CASP3: Life Technologies and Expression Analysis (LTEA) Assay for cysteine-aspartic acid protease (CASP3) using HepaRG (AID 2283477). In short, it runs like this:
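HepaRG, 48 h exposure, 8 conc. (top 100 uM, half-log steps, duplicate), 0.5% DMSO vehicle; qRT-PCR of CASP3 transcript, housekeeping-normalised (ACTB/GAPDH/POLR2A); bidirectional curve fit vs DMSO baseline.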

Read-out in assay [10]: Cytochrome P450 (CYP24A1), CYP24A1 (gene 1591)
Nature of the assay: LTEA_HepaRG_CYP24A1: Life Technologies and Expression Analysis (LTEA) Assay for Cytochrome P450 (CYP24A1) using HepaRG (AID 2283478). The method, boiled down: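 qRT-PCR read-out: CYP24A1 transcript levels normalized to three housekeeping genes, bidirectional curve fits against 0.5% DMSO baseline. Human HepaRG cells treated 48 h with chemicals at eight concentrations from 100 uM in half-log steps.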

Read-out in assay [11]: cysteine-aspartic acid protease (CASP8), CASP8 (gene 841)
Nature of the assay: LTEA_HepaRG_CASP8: Life Technologies and Expression Analysis (LTEA) Assay for cysteine-aspartic acid protease (CASP8) using HepaRG (AID 2283480). The method, boiled down:
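HepaRG, 48 h exposure, duplicate wells; 8 conc, half-log from 100 uM, 0.5% DMSO. Serum-free induction medium. CASP8 mRNA by TaqMan qRT-PCR, norm. ACTB/GAPDH/POLR2A; gain/loss fitted vs DMSO.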

Read-out in assay [12]: Cytochrome P450 (CYP2B6), CYP2B6 (gene 1555)
Nature of the assay: LTEA_HepaRG_CYP2B6: Life Technologies and Expression Analysis (LTEA) Assay for Cytochrome P450 (CYP2B6) using HepaRG (AID 2283481). The method, boiled down: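 Read-out is CYP2B6 mRNA by TaqMan qRT-PCR, normalized to three housekeeping genes and fitted bidirectionally against 0.5% DMSO baseline. Human HepaRG cells received test chemicals for 48 h, top concentration 100 uM, half-log dilutions.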

Read-out in assay [13]: Cytochrome P450 2C19 (Homo sapiens) (UniProt P33261)
Nature of the assay: LTEA_HepaRG_CYP2C19: Life Technologies and Expression Analysis (LTEA) Assay for CYP2C19 using HepaRG (AID 2283482). In short, it runs like this: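 HepaRG, 48 h chemical exposure, 8-pt half-log series from 100 uM in 0.5% DMSO, duplicates. Readout: CYP2C19 mRNA by TaqMan qRT-PCR, housekeeping-normalized. Bidirectional fit vs DMSO baseline; phenobarbital 1mM as induction control.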

Read-out in the next assay: CYP2C8 (gene 1558)
In words: LTEA_HepaRG_CYP2C8: Life Technologies and Expression Analysis (LTEA) Assay for CYP2C8 using HepaRG (AID 2283483). In short, it runs like this: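 CYP2C8 mRNA induction or loss, by qRT-PCR normalized to ACTB/GAPDH/POLR2A, is read in HepaRG cells after 48 h treatment. Concentrations run from 100 uM down in half-log dilutions, with 0.5% DMSO as vehicle and baseline.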

Read-out in a further assay: CYP2C9 (gene 1559)
In words: LTEA_HepaRG_CYP2C9: Life Technologies and Expression Analysis (LTEA) Assay for CYP2C9 using HepaRG (AID 2283484). The method, boiled down:
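Cells plated 48 h, switched to serum-free induction medium, then treated in duplicate for 48 h at eight concentrations (max 100 uM, 0.5% DMSO). RNA then analysed by qRT-PCR for CYP2C9; curves fitted in both directions relative to DMSO.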

Read-out in another assay: CYP2E1 (gene 1571)
Nature of the assay: LTEA_HepaRG_CYP2E1: Life Technologies and Expression Analysis (LTEA) Assay for CYP2E1 using HepaRG (AID 2283485). In short, it runs like this:
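Human liver line HepaRG, plated 48 h, then serum-free induction medium + chemical x 48 h; 8-pt CRC from 100 uM, half-log, 0.5% DMSO, n=2. Readout: CYP2E1 mRNA qRT-PCR vs ACTB/GAPDH/POLR2A; bidirectional fit vs DMSO.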

Read-out in another assay: CYP4A11 (gene 1579)
In words: LTEA_HepaRG_CYP4A11: Life Technologies and Expression Analysis (LTEA) Assay for CYP4A11 using HepaRG (AID 2283486). The method, boiled down: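 CYP4A11 transcript levels were quantified by TaqMan qRT-PCR after HepaRG human liver cells were treated for 48 hours with test chemicals (top 100 uM, half-log dilutions, 0.5% DMSO). Gain or loss of signal was fitted relative to DMSO.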

Read-out in assay [14]: Cytochrome P450 (CYP1A2), CYP1A2 (gene 1544)
In words: LTEA_HepaRG_CYP1A2: Life Technologies and Expression Analysis (LTEA) Assay for Cytochrome P450 (CYP1A2) using HepaRG (AID 2283479). The method, boiled down: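 HepaRG, 48 h exposure, top 100 uM, half-log 8-pt, 0.5% DMSO vehicle, duplicates. Readout: TaqMan qRT-PCR of CYP1A2 mRNA, housekeeping-normalized (ACTB/GAPDH/POLR2A). Gain/loss fit relative to DMSO baseline.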

Chain of Cytochrome P450 2C19 (Homo sapiens) (P33261 whole entry, looked up): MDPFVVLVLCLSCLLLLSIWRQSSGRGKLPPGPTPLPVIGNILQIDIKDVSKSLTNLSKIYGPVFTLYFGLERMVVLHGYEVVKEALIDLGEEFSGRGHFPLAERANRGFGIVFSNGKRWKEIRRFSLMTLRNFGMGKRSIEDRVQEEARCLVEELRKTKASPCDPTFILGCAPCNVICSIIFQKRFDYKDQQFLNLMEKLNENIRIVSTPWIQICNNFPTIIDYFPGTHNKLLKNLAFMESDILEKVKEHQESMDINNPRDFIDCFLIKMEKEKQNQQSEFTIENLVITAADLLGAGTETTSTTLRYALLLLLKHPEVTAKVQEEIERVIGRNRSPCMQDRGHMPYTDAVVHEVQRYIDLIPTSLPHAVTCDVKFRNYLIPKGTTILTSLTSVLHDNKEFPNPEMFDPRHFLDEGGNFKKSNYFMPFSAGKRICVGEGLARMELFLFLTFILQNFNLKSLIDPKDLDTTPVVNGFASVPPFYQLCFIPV
Chain of Apoptosis regulator Bcl-2 (Homo sapiens) (P10415 whole entry, looked up): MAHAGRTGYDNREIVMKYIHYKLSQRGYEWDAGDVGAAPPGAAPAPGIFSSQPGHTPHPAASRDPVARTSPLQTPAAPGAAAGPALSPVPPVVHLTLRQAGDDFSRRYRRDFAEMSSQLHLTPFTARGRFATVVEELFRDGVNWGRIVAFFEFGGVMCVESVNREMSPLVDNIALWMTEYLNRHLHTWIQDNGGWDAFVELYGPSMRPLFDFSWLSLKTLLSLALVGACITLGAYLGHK
Chain of Caspase-3 (Homo sapiens) (P42574 whole entry, looked up): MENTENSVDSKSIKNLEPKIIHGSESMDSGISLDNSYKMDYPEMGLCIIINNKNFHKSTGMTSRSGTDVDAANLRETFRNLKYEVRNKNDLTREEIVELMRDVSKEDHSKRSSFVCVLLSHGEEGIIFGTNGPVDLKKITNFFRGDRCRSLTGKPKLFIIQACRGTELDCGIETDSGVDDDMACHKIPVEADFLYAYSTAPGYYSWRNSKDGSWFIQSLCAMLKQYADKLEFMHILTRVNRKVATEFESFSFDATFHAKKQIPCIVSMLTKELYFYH

As for `CCc1cc(C2=C(C(=O)O)N(c3ccccc3C(F)(F)F)S(=O)(=O)c3ccccc32)cc2c1OCO2`, the call (in assay [1]; in assay [3]; in assay [5]; with BCL2L11 (gene 10018); in assay [9]; in the assay with Caspase-3 (Homo sapiens)) was inactive. Also, the call in assay [10] and in assay [11] was inactive. Also, the half-maximal activity concentration (AC50) in assay [2] was 30.9 µM (active); in [4], 50 µM (active); in [6] it was 65 µM (active); in assay [7], 77.2 µM (active); in assay [8] it was 79.9 µM (active); in assay [12], 90.5 µM (active). Moreover, the AC50 in [13] is 91.9 µM (active); in the assay with CYP2C8 (gene 1558), 91.7 µM (active); in the assay with CYP2C9 (gene 1559), 86.1 µM (active); in the assay with CYP2E1 (gene 1571), 56.8 µM (active); in the assay with CYP4A11 (gene 1579), 39.7 µM (active).

For the molecule `COc1ccc(C(=O)Nc2nc3ccccc3c(NCc3ccccc3)c2C#N)cc1`, the AC50 in assay [1] was 13.3 µM (active); in [6], 21.7 µM (active); in the assay with BCL2L11 (gene 10018), 10.8 µM (active); in [10], 0.00721 µM (active); in [14], 3 µM (active); in assay [13], 22.1 µM (active). The AC50 is 16.7 µM (active) in the assay with CYP2C8 (gene 1558), 16.3 µM (active) in the assay with CYP2C9 (gene 1559), 20 µM (active) in the assay with CYP2E1 (gene 1571) and 28.3 µM (active) in the assay with CYP4A11 (gene 1579). The molecule was called inactive in assay [2], in assay [3], in [4], in [5], in assay [7] and in assay [8]. Further, the molecule was classed as inactive (in assay [9]; with Caspase-3 (Homo sapiens); in assay [11]).

As to `O=NO`, the outcome (in assay [1]; in [2]; in assay [3]; in assay [5]; in [6]; with BCL2L11 (gene 10018)) was inactive. The result (in [7]; in [8]; in assay [9]; with Caspase-3 (Homo sapiens); in assay [10]; in assay [14]) was inactive. The molecule was classed as inactive (in assay [11]; in assay [12]; in assay [13]; in the assay with CYP2C8 (gene 1558); with CYP2C9 (gene 1559); with CYP2E1 (gene 1571)). In the assay with CYP4A11 (gene 1579), the molecule was classed as inactive.
